Pf Dd2 growth: blocks growth of Plasmodium falciparum Dd2 parasites; 94,000 compounds, 2.3% hits; AID 1159554; P. falciparum Dd2 growth, SYBR Green, 72 h; active compounds read low; activity change, % at 10 µM; in the data active means activity change below about -80%
C diff HTS: blocks growth of Clostridium difficile; 86,000 compounds, 0.25% hits; Clostridium difficile clinical isolate growth, OD600, 24 h; active compounds read low; growth activity, negative = inhibition, % at 16 µg/mL (by protocol);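 active means mean growth activity at or below -80% and every replicate also at or below -80%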;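 further: 0% = DMSO wells and -100% = levofloxacin 16 µg/mL wells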
Starred values were filed as active, the others as inactive. A selection: hits, their analogues and other compounds. The true share with any hit is near 2.3%.

Results for C[C@H]1CCCCO[C@H](CN(C)C(=O)CCCN(C)C)[C@@H](C)CN([C@@H](C)CO)C(=O)c2cc(NC(=O)Nc3ccc(C(F)(F)F)cc3)ccc2O1 ?
Pf Dd2 growth: -38

What do the screens show for `C[C@H](CO)N1C[C@H](C)[C@@H](CN(C)C(=O)C2CCCCC2)OCCCC[C@H](C)Oc2ccc(NC(=O)CCC(F)(F)F)cc2C1=O`?
Pf Dd2 growth: 4; C diff HTS: -7

What do the screens show for `C[C@H]1CCCCO[C@H](CN(C)C(=O)Nc2ccc(C(F)(F)F)cc2)[C@@H](C)CN([C@@H](C)CO)C(=O)c2cc(NC(=O)NC3CCCCC3)ccc2O1`?
Pf Dd2 growth: -87*; C diff HTS: -4

What do the screens show for `C[C@@H]1CN([C@@H](C)CO)C(=O)c2cc(NC(=O)Nc3ccc(C(F)(F)F)cc3)ccc2O[C@H]1CN(C)CC1CCCCC1`?
Pf Dd2 growth: -86*; C diff HTS: -2

How did C[C@@H]1CN([C@H](C)CO)C(=O)c2cc(C#CC3(O)CCCC3)cnc2O[C@H]1CN(C)S(=O)(=O)c1cccc(F)c1 do in these assays?
Pf Dd2 growth: -19; C diff HTS: 1

What do the screens show for `COc1ccc2c3c([nH]c2c1)[C@H](CO)N(C(=O)C1CC1)CC31CCN(Cc2cccc(F)c2)CC1`?
Pf Dd2 growth: -13; C diff HTS: 4

Results for Cc1ccc(-c2ccc([C@H]3[C@@H](CO)N4CCCCN(S(=O)(=O)c5cccc(C)c5)C[C@H]34)cc2)cc1 ?
Pf Dd2 growth: -78; C diff HTS: 22

What do the screens show for `COc1ccc(S(=O)(=O)N(C)C[C@H]2OCCCC[C@@H](C)Oc3ccc(NS(=O)(=O)c4ccc(Cl)cc4)cc3C(=O)N([C@H](C)CO)C[C@H]2C)cc1`?
Pf Dd2 growth: -90*; C diff HTS: -2

How did C[C@H](CO)N1C[C@H](C)[C@H](CN(C)C(=O)C2CCCCC2)OCCCC[C@H](C)Oc2ccc(NC(=O)Nc3ccc(C(F)(F)F)cc3)cc2C1=O do in these assays?
Pf Dd2 growth: -24; C diff HTS: -1

Results for C[C@H]1CN([C@@H](C)CO)C(=O)c2cc(NC(=O)CCCCCC(=O)Nc3ccccc3N)ccc2O[C@@H]1CN(C)C(=O)Nc1ccc(C(F)(F)F)cc1 ?
Pf Dd2 growth: 0; C diff HTS: 8

How did COc1ccc(S(=O)(=O)N(C)C[C@@H]2OCCCC[C@@H](C)Oc3ccc(NC(=O)c4ccccc4)cc3C(=O)N([C@@H](C)CO)C[C@@H]2C)cc1 do in these assays?
Pf Dd2 growth: -79; C diff HTS: 32

What do the screens show for `COCC#Cc1ccc2c(c1)O[C@H](CN(C)S(=O)(=O)c1ccc(C)cc1)[C@@H](C)CN([C@@H](C)CO)S2(=O)=O`?
Pf Dd2 growth: -58; C diff HTS: 3

How did O=C(CN1CCOCC1)N[C@H]1CC[C@@H](CCNC(=O)Nc2cc(F)ccc2F)O[C@H]1CO do in these assays?
Pf Dd2 growth: 7

How did COc1ccc2c3c(n(C)c2c1)[C@H](CO)NCC31CCN(Cc2ccccc2Cl)CC1 do in these assays?
Pf Dd2 growth: -85*; C diff HTS: -1

How did CC(C)C#Cc1ccc2c(c1)O[C@@H](CN(C)C(=O)C1CCCCC1)[C@H](C)CN([C@H](C)CO)S2(=O)=O do in these assays?
Pf Dd2 growth: -83*; C diff HTS: 43

How did C[C@@H]1CCCCO[C@@H](CN(C)Cc2ccccc2)[C@@H](C)CN([C@H](C)CO)C(=O)c2cc(NC(=O)CCCCCC(=O)Nc3ccccc3N)ccc2O1 do in these assays?
Pf Dd2 growth: -84*; C diff HTS: -8

Results for C[C@@H]1CN([C@@H](C)CO)S(=O)(=O)c2ccc(C#Cc3ccccc3)cc2O[C@H]1CN(C)S(=O)(=O)c1cn(C)cn1 ?
Pf Dd2 growth: -75; C diff HTS: -8

How did CCCNC(=O)N1[C@@H](CO)[C@H](c2ccccc2)C12CN(C(=O)CC1CC1)C2 do in these assays?
Pf Dd2 growth: 4; C diff HTS: -3

What do the screens show for `COc1cccc(CNC(=O)[C@H]2[C@H](CO)[C@H]3Cn4c(cccc4=O)[C@@H]2N3C(=O)C2CCCC2)c1`?
Pf Dd2 growth: -81*; C diff HTS: -1

Results for CN(C)C(=O)C[C@@H]1CC[C@H](NC(=O)C2CCOCC2)[C@H](CO)O1 ?
Pf Dd2 growth: -33

What do the screens show for `CC(C)C#Cc1ccc2c(c1)O[C@@H](CN(C)C(=O)C1CCCCC1)[C@@H](C)CN([C@H](C)CO)S2(=O)=O`?
Pf Dd2 growth: -29; C diff HTS: 9

Results for COc1ccc(NC(=O)N(C)C[C@@H]2Oc3c(NC(=O)Nc4ccccc4)cccc3C(=O)N([C@H](C)CO)C[C@@H]2C)cc1 ?
Pf Dd2 growth: -17; C diff HTS: 6

How did Cc1ccc(S(=O)(=O)N(C)C[C@@H]2OCCCC[C@H](C)Oc3ccc(NC(=O)C4CCCCC4)cc3C(=O)N([C@H](C)CO)C[C@@H]2C)cc1 do in these assays?
Pf Dd2 growth: -73; C diff HTS: -3

Results for O=C([C@@H]1[C@@H](CO)[C@@H]2Cn3c(cccc3=O)[C@@H]2N1Cc1ccccc1)N1CCCCC1 ?
Pf Dd2 growth: -5; C diff HTS: -3

How did COc1ccccc1-c1ccc2n(c1=O)C[C@@H]1[C@@H](CO)[C@H](C(=O)Nc3nccs3)N(CC3CC3)[C@H]21 do in these assays?
Pf Dd2 growth: -8; C diff HTS: 3

What do the screens show for `Cc1noc(C)c1NC(=O)N(C)C[C@@H]1Oc2ccc(NC(=O)C3CCCCC3)cc2CC(=O)N([C@@H](C)CO)C[C@@H]1C`?
Pf Dd2 growth: 14; C diff HTS: 2

What do the screens show for `C(=C\c1ccc(C2[C@@H]3CN(Cc4cccnc4)C[C@H]2N3)cc1)/c1ccccc1` (stereo partly specified)?
Pf Dd2 growth: -90*; C diff HTS: 14

What do the screens show for `C[C@@H]1CCCCO[C@H](CN(C)C(=O)Nc2ccc(C(F)(F)F)cc2)[C@H](C)CN([C@@H](C)CO)C(=O)c2cc(NC(=O)Nc3ccccc3)ccc2O1`?
Pf Dd2 growth: -82*; C diff HTS: 0

How did COc1ccc2c3c(n(C)c2c1)[C@@H](CO)NCC31CCN(Cc2ccc(F)cc2)CC1 do in these assays?
Pf Dd2 growth: 13

What do the screens show for `Cc1cc(C(=O)Nc2cccc3c2O[C@@H](CN(C)Cc2ccc(-c4ccccc4)cc2)[C@@H](C)CN([C@H](C)CO)C3=O)n(C)n1`?
Pf Dd2 growth: -11; C diff HTS: 4

Results for C[C@@H]1CN([C@H](C)CO)C(=O)c2cc(NC(=O)Nc3ccccc3)ccc2O[C@@H](C)CCCCO[C@H]1CN(C)Cc1ccc(Cl)c(Cl)c1 ?
Pf Dd2 growth: -86*; C diff HTS: 19

Results for COc1ccc(C#Cc2ccc([C@H]3[C@H](CO)N4CCCCN(C)C[C@@H]34)cc2)cc1 ?
Pf Dd2 growth: -34; C diff HTS: -3

What do the screens show for `O=C(Nc1ccc(F)cc1)N1CCCCN2[C@H](CO)[C@H](c3ccc(C#Cc4ccccc4)cc3)[C@@H]2C1`?
Pf Dd2 growth: -83*; C diff HTS: -11

Results for N#C[C@@H]1[C@@H](c2ccc(C3=CCCC3)cc2)[C@@H](CO)N1C(=O)C1CCC1 ?
Pf Dd2 growth: -6; C diff HTS: -1

How did O=C(Nc1ccc(F)cc1)N1CCCCN2[C@@H](CO)[C@@H](c3ccc(-c4cccc(F)c4)cc3)[C@@H]2C1 do in these assays?
Pf Dd2 growth: -53; C diff HTS: -99*

What do the screens show for `COc1ccc(S(=O)(=O)Nc2ccc3c(c2)C(=O)N([C@H](C)CO)C[C@@H](C)[C@H](CN(C)C(=O)NC2CCCCC2)OCCCC[C@H](C)O3)cc1`?
Pf Dd2 growth: -48; C diff HTS: -11

From PubChem BioAssay
